Experimental data from PubChem BioAssay (NCI).
The panel holds about 83,000 compounds, 20% with a hit somewhere; the sample as a whole holds those more often.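 Method: cells in 96-well plates; compound added at one concentration; 48 h incubation; percent growth measured; values under 10 scored active.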 A number with no mark means an inactive call. Active and inactive are the calls of the source.

Tested on: SK-MEL-5 melanoma
Test: NCI-60 one-dose screen, 48 h (100 = growth as untreated, 0 = no growth, -100 = all killed)
Details: 10 µM unless noted

Compound	growth
CC(=O)Oc1ccccc1C(=O)Nc1cc(C(C)C)ccc1C	-31.9% (active)
COc1ccc(/C=N/NC(=O)c2[nH]c3ccc(Br)cc3c2-c2ccccc2)s1	-24.4% (active)
O=C(CN1C(=O)/C(=C/c2ccccc2)SC1=S)N1CCOCC1	97%
COc1ccc(-c2nc3ccc(-c4nnc(SCC(=O)Nc5ccc(C(=O)/C=C/c6ccc(Cl)cc6)cc5)o4)cc3[nH]2)cc1OC	97.6%
CN1C(=S)N(C)C2C1NN=C1SC(c3ccccc3)=CC(=O)N12 (centres undefined)	64.3%
CN(C)c1ccc(/C=C2\Cc3c(F)ccc(Br)c3C2=O)cc1	96.4%
CN(C)S(=O)(=O)c1oc(-c2ccccc2)nc1C#N	93.1%
CC(C)(C)OC(=O)N1C(=O)c2c(c3c4ccccc4[nH]c3c3ccc4ccccc4c23)C1=O	60.4%
Cc1[nH]nc2ncc(C#Cc3cncc(C(=O)Nc4ccc(CN5CCN(C)CC5)c(C(F)(F)F)c4)c3)cc12	40.2%
C#Cc1nc(C2=C(C)C(=N\O)/C(=N/O)C2)cs1	99%
O=c1[nH]c2ccccc2cc1CSc1ccccc1Nc1nccc(-c2ccc(C(F)(F)F)cc2)n1	96.2%
COC1CCN(Cc2ccc3c(NNC(=O)c4cnccn4)nc4cc(F)ccc4n23)C1 (centres undefined)	15.9%
O=C(CN1CCOCC1)NNc1ncnc2ccccc12	98.2%
Cn1c(SCC(=O)Nc2ccc(-c3nc4ccc([N+](=O)[O-])cc4[nH]3)cc2)nc2ccccc2c1=O	84.8%
O=C(CSc1nc2sc3c(c2c(=O)n1-c1ccc(Cl)cc1)CCCC3)N/N=C/c1ccc(F)cc1	103%
O=c1/c(=C\c2ccc(-c3ccccc3)o2)sc2nc(-c3ccccc3)nn12	101%
COC(=O)C1CCCN(S(=O)(=O)/N=C2\NC(=O)NC2=C(Cl)Cl)C1 (centres undefined)	101%
Clc1ccc2c(NCCCN3CCOCC3)c3oc4ccc(Cl)cc4c3nc2c1	74.2%
N#Cc1nc(-c2ccccc2)oc1N1CC[C@@H](CO)C1	99.6%
O=C(c1ccc(O)cc1)C1[C@H](c2ccc(Cl)cc2)[C@@H](c2ccccc2)NC12C(=O)Nc1ccc(Cl)cc12 (some centres undefined)	67.3%
COc1cccc(OC)c1-c1nnn(C)c1C(=S)N1CCN(c2ccc([N+](=O)[O-])cc2Cl)CC1	90.1%
CCCC(=O)NC(c1cccc(N(C)C)c1)c1cc(C)c2cccnc2c1O (centres undefined)	62.7%
CC(=O)Oc1ccccc1C(=O)Nc1ccc(C(=O)/C=C/c2ccncc2)cc1	74%
C#Cc1nc(C2=C(C)C(OC(=O)CCC(=O)O)CC2)cs1 (centres undefined)	101%
